# The supplement of paper PMC10941209
# Unmarked numbers belong to inactive results.
# Test system: Toxoplasma gondii RH 2F1 tachyzoites (intracellular in HFF)
# Assay: parasite survival relative to DMSO control; higher = less antiparasitic activity, active = 20 or less
# Conditions: 1 µM; 72 h
# Description: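 Primary single-dose screen of the MMV Pandemic Response Box at 1 uM against T. gondii RH-2F1 (beta-galactosidase) tachyzoites in HFF cells, 72 h at 37 C. Parasite growth read by CPRG absorbance at 570 nm and normalised to DMSO-treated infected controls (% survival); pyrimethamine was the reference drug. The paper calls at least 80% inhibition a hit.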
row,Structure (SMILES),parasite survival
1,C=C(C)[C@@H]1CC[C@]2(C(=O)O)CC[C@]3(C)[C@H](CC[C@@H]4[C@@]5(C)CC[C@H](O)C(C)(C)[C@@H]5CC[C@]43C)[C@@H]12,46.6%
2,Cc1c(N)cccc1Cn1ccc(OCCc2cccs2)cc1=O,48.8%
3,CCN(CC)S(=O)(=O)c1ccc(Cl)c(C(=O)Nc2sc3c(c2C#N)CCCC3)c1,44%
4,CCCCCc1ccc(C(=O)NCCn2cc(CCCCCc3c[nH]c(N)n3)nn2)cc1,67.5%
5,CCc1nc(N)nc(N)c1C#CCc1ccccc1,5.77% (active)
6,C[C@H]1COc2c(N3CCN(C)CC3)c(F)cc3c(=O)c(C(=O)O)cn1c23,51.4%
7,CC(C)n1cnc2c(NCc3ccccc3)nc(NCc3ccccc3)nc21,39.1%
8,Cc1cc(O)c2c(c1)C(=O)c1c(I)c(O)c(I)c(O)c1C2=O,47%
9,CC[C@H](NC(=O)[C@H](C)NC)C(=O)N1C[C@@H](O)C[C@H]1Cc1c(-c2[nH]c3cc(F)ccc3c2C[C@@H]2C[C@H](O)CN2C(=O)[C@H](CC)NC(=O)[C@H](C)NC)[nH]c2cc(F)ccc12,8.15% (active)
10,O=C(NCc1ccc(F)cc1)c1c(O)c2ncccc2[nH]c1=O,75.5%
11,Cc1cc(NS(=O)(=O)c2ccc(-c3ccc(F)cc3F)cc2)no1,55%
12,Clc1ccc(COC(Cn2ccnc2)c2ccc(Cl)cc2Cl)c(Cl)c1 (stereo not given),21.8%
13,O=C(O)COc1cccc2c1CC[C@](O)(COC(=O)N(c1ccccc1)c1ccccc1)C2,76.3%
14,COc1ccccc1NC(=O)c1ccccc1Sc1ccc([N+](=O)[O-])cc1,52%
15,O=C(O)CSc1cc(NS(=O)(=O)c2cccc3cccnc23)c2ccccc2c1O,60.2%
16,COc1ccc2c(c1)cc(CNC(=O)c1cc3ccccc3o1)n2CC(=O)O,64.2%
17,COc1cc(C(C(=O)NC2CCCCC2)N(C(=O)Cc2c[nH]c3ccccc23)c2ccc(C(C)C)cc2)cc(OC)c1OC (stereo not given),46.5%
18,OCCCCn1cnc2c(O)nc(NCc3ccc(Cl)c(Cl)c3)nc21,59.7%
19,N#C/C(=C1/SC[C@H](c2ccc(Cl)cc2Cl)S1)n1ccnc1,41.2%
20,N=c1n(CCN2CCCCC2)c2ccccc2n1CC(O)COc1ccc(Cl)cc1Cl (stereo not given),10.8% (active)

row,Structure (SMILES),parasite survival
1,COc1ccc(-n2cnc3cc(NCc4ccco4)ccc32)cc1,35%
2,O=C(NC1CCCc2c1[nH]c1ccc(Cl)cc21)c1ccccn1 (stereo not given),63.8%
3,Oc1ccc2[nH]c(-c3ccccc3)nc2c1,66.2%
4,C=C(C)n1c(=O)n(Cc2ccccc2C)c2ccccc21,44.5%
5,Cc1oncc1C(=O)Nc1ccc(C(F)(F)F)cc1,77.7%
6,O=C(CP(=O)(O)O)NCCc1cccc(Oc2ccccc2)c1,40.8%
7,Cc1cc(Nc2ccc(F)cc2)nc(SCc2nc3ccccc3[nH]2)n1,42.4%
8,O=S(=O)(Nc1ccc(O)cc1)c1cccc2cccnc12,64.4%
9,Nc1nc2c(ncn2/C=C2/CC2(CO)CO)c(=O)[nH]1,84.8%
10,O=C(NCc1ccc2c3c(cccc13)C(=O)N2)c1cccs1,75.5%
11,CCCCc1ccc(-c2cc(C(=O)O)cc(-c3ccc(Cl)cc3)n2)cc1,40.8%
12,O=C1CCC(N2C(=O)c3ccccc3C2=O)C(=O)N1 (stereo not given),58.1%
13,CN(C)CCCOc1ccc(-c2ccc3ncc4c(c3c2)n(C2CCOCC2)c(=O)n4C)cn1,50.5%
14,Cc1ccc(C)c(OCCCCCCN2C[C@H](O)[C@@H](O)[C@H](O)[C@H]2CO)c1,62.8%
15,OC1O[C@H](CSc2ccc(F)cc2)[C@@H](O)[C@H]1O (stereo not given in full),49.9%
16,Nc1nc2c(Cc3cccnc3)c[nH]c2c(=O)[nH]1,72.8%
17,CC(C)(C)c1cc(CCC(=O)N2CCC2)cc(C(C)(C)C)c1O,52.9%
18,CCCCCCCCCN1C[C@@H](O)[C@H](O)[C@@H](O)[C@@H]1CO,56.8%
19,Cc1nc(Nc2ccc(F)cc2)nc(N2CCc3ccccc3C2C)c1C (stereo not given),20.5%
20,COc1ccccc1CN[C@H]1C2CCN(CC2)[C@H]1C(c1ccccc1)c1ccccc1,37.5%
